Compound activity as filed in PubChem.
TDP1 inh – inhibitors of human tyrosyl-DNA phosphodiesterase TDP1; recombinant TDP1, AlphaScreen DNA substrate cleavage; Q9NUW8; AID 485290; Potency, µM (titrated, usually from 130 µM), for inactives: at the highest dose activity change, negative = inhibition, most hits filed as inhibitors; 350,000 tested, 0.28% active; note: potency is the fitted concentration of half-maximal effect; % is set by controls: 0 for no effect and ±100 for the full control effect; nearly all actives have a fitted effect of over 40% in size
Target sequence (Q9NUW8 whole entry, looked up): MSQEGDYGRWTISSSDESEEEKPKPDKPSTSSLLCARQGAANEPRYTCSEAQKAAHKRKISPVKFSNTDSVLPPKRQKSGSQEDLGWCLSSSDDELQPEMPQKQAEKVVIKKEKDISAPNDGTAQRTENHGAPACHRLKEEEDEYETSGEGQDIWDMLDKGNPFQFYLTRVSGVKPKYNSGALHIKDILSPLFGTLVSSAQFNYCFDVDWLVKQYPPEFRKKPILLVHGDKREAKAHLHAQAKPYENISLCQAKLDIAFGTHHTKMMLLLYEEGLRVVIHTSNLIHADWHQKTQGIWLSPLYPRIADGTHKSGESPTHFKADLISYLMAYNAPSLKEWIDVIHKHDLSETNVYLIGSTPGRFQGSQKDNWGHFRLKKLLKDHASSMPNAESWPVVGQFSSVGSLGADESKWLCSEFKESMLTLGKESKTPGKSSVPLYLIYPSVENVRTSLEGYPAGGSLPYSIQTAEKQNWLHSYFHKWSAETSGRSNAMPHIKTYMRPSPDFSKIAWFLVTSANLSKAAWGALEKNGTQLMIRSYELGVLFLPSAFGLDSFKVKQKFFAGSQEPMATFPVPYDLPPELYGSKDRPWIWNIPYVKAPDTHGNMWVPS
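Compounds were preincubated with Tdp1 (1 nM final) for 15 min at room temperature before substrate (15 nM final) started a 5 min reaction; beads (10 ug/ml final) were then added for 10 min before AlphaScreen detection.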
HepG2 viability – counter-screen for TGF-b inhibitors: cytotoxicity in HepG2 cells; 410,000 tested, 0.76% active; Potency, µM (titrated, usually from 46.1 µM), for inactives: at the highest dose activity change, negative = cytotoxicity, most hits filed as cytotoxic; HepG2 CAGA-GFP viability, ATP luminescence, 18 h; note: potency is the fitted concentration of half-maximal effect
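CellTiter-Glo luminescence gave cytotoxicity after 18 hours at 37 degrees C. The cells were HepG2 CAGA-GFP in 1% FBS DMEM, stimulated with 500 pg/mL TGF-beta after compound addition. %Activity was normalised to no-cell wells (complete cell-killing) and DMSO (no toxicity), and curves were fitted and classified.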
IL-1B inflam inh – inhibitors of inflammasome signaling (IL-1 beta secretion). THP-1 LPS/ATP IL-1B secretion, AlphaLISA, 16 h; hits give low values. activity change, % at 57.5 µM. 360,000 tested, 4.7% active. AID 743279; in the data active = activity change below about -50%; inconclusive = mostly about -30% to -49%; note: % is set by controls: 0 for no effect and ±100 for the full control effect
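Secreted IL-1B measured by AlphaLISA bead assay after 16 h compound exposure of THP-1 cells; compounds (final up to 57.5 uM) added 1 h before LPS (250 ng/mL) and ATP (1.25 mM) stimulation; lower signal means less secretion.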
TGFb inhibitor – TGF-b pathway inhibition. HepG2 CAGA-GFP TGF-b/SMAD3 reporter, GFP fluorescence, 18 h; TGF-beta stimulated, 500 pg/mL final. Potency, µM (top dose mostly 46.1 µM), for the others: at the top dose activity, negative = inhibition, hits mostly inhibitors. 410,000 tested, 1.2% active. AID 588855; note: potency is the fitted concentration of half-maximal effect; % is set by controls: 0 for no effect and ±100 for the full control effect; nearly all actives have a fitted effect of over 65% in size
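Cell-based qHTS in HEPG2 carrying a CAGA-GFP Smad reporter; compounds added before 500 pg/mL final TGF-beta, 18 h incubation at 37 degrees C, GFP fluorescence quantified per cell by imaging cytometry.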
DT40 TDP1 no CPT – qHTS for Inhibitors of human tyrosyl-DNA phosphodiesterase 1 (TDP1): qHTS in cells in absence of CPT; DT40 Tdp1-/- hTDP1 cells, no CPT, ATP luminescence, 48 h; Potency, µM (series often up to 46.2 µM), without a hit: at the top dose activity change, negative = growth inhibition, most hits filed as inhibitors; 420,000 tested, 15% active; AID 686978, 2013; note: potency is the fitted concentration of half-maximal effect; % is set by controls: 0 for no effect and ±100 for the full control effect; nearly all actives have a fitted effect of over 55% in size
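Cells were dispensed at 400 per well, compounds added by pin tool, plates incubated ≥48 hr at 37 °C, then CellTiter-Glo added for 30 min at room temperature before luminescence reading. Line: DT40 Tdp1-/- complemented with hTDP1; camptothecin omitted.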
TDP1 cell CPT – DT40-hTDP1 cell growth loss with CPT | AID 686979 | 420,000 tested, 12% active | Potency, µM (titrated, usually from 46.2 µM), inactives show top-dose activity change, negative = growth inhibition, most hits filed as inhibitors | chicken DT40 Tdp1-/-;hTDP1 cells + 20 nM CPT, ATP luminescence, 48 h; note: potency is the fitted concentration of half-maximal effect; % is set by controls: 0 for no effect and ±100 for the full control effect; nearly all actives have a fitted effect of over 55% in size
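Cell growth measured by CellTiter-Glo luminescence after a minimum 48 h, 37 C compound exposure with 20 nM CPT in Tdp1-knockout DT40 cells stably expressing hTDP1, seeded 400/well; qHTS titration format.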
Active calls of the source: *; i = inactive; ? = inconclusive; . = no result shown; [ ] = remark or other dose. Only some compounds are listed: those with a hit (about 19% of all), similar ones and a draw of the others. Unless noted, calls come from the whole dose curve; as a rule, active = well fitted curve in the direction sought with a large enough effect; inconclusive = small, poorly fitted or top-dose-only effect, or another doubt; inactive = no such curve, though single readings can be large; an effect the other way counts as inactive or inconclusive.

SMILES	TDP1 inh	HepG2 viability	IL-1B inflam inh	TGFb inhibitor	DT40 TDP1 no CPT	TDP1 cell CPT
Cc1oc(-c2ccccc2F)nc1CN1CCC(C(=O)NCCc2ccccc2)CC1	1%	-20%	.	-9%	?	?
Cc1cc(C)c(S(=O)(=O)NCC(c2ccco2)N2CCN(c3ccccc3)CC2)c(C)c1 (stereo not drawn)	3%	-22%	.	-7%	26µM*	23µM*
CCC1NC(C(=O)O)Cc2c1[nH]c1ccccc21 (stereo not drawn)	.	-20%	9	-1%	9.2µM*	7.3µM*
CCOC(=O)c1cc(-c2ccccc2)n(-c2cccc(C(=O)Nc3ccc(OC)cc3)c2)c1C	5%	-18%	.	0%	?	?
CC(O)(c1ccc(F)c(F)c1)c1nc(-c2ccccc2)cs1 (stereo not drawn)	.	-32%	-10	?	13µM*	?
C=CCc1cccc(/C=N/NC(=O)c2ccc3nc[nH]c3c2)c1O	5%	4%	236	-5%	5.8µM*	9.2µM*
Cc1ccc(CN2C(=O)C(=O)c3cc(Br)cc(C)c32)cc1	10%	-98%	.	?	1.5µM*	2.3µM*
CC(C)C[C@@H](CN1CCC[C@@H]1CN1C(=O)C(=O)NC[C@@H]1Cc1ccccc1)N1C[C@H](Cc2ccc(O)cc2)N(CCc2ccccc2)C(=O)C1=O	.	-2%	0	?	?	?
CCCSc1nc(-c2ccccc2)cc(C(F)(F)F)c1C#N	-7%	5%	27	-20%	?	?
CCc1cc(C(=O)N2CCN(S(=O)(=O)c3ccc(Cl)cc3)CC2)sc1C	2%	-5%	-8	2%	?	?
CCOC(=O)c1c(C)oc2c1c(C(c1ccncc1)N1CCOCC1)c(O)c1ccccc12 (stereo not drawn)	11%	-9%	-25	-28%	?	21µM*
O=C(c1ccc(Cl)c(Cl)c1)N1CCC(=O)N([C@H](COCc2ccc(Cl)cc2)Cc2ccccc2)CC1	.	.	-67*	.	23µM*	?
COc1cc2c(cc1OC)C(C(=O)c1ccc(OC)c(OC)c1O)=NCC2	7%	.	.	.	-24%[9.04 µM]	-14%[9.04 µM]
COc1cccc(CNC(=O)CSc2nnc(C)c3c(C)n(-c4ccccc4)nc23)c1	6%	-32%	.	?	18µM*	?
C[C@H](CO)N1C[C@H](C)[C@@H](CN(C)C(=O)Nc2ccccc2)Oc2ccc(NC(=O)Cn3cnnn3)cc2C1=O	0%	-2%	17	8%	11%	12%
CCOc1ccc2nc(NC(=O)c3cnc(C)cn3)sc2c1	4%	-19%	-10	?	21µM*	15µM*
O=C(Nc1cccc(S(=O)(=O)N2CCCC2)c1)c1cccc(S(=O)(=O)N2CCOCC2)c1	0%	3%	50	-29%	?	?
N#Cc1ccc(COC(=O)CN2C(=O)NC3(CCCC3)C2=O)cc1	1%	-3%	-5	-7%	-23%	-15%
C=C(C)C(O)/C=C/c1ccc(OC)cc1 (stereo not drawn)	-3%[21 µM]	.	.	.	.	.
Cc1ccc(C)c(NC(=O)c2cnn(-c3ccc(F)cc3F)c2C2CCNCC2)c1	-1%	-10%	.	5%	9.2µM*	21µM*
C=CCOC(=O)c1ccc(N2CCN(c3ccccc3)CC2)nc1	.	-3%	-1	-7%	-22%	8%
COC(=O)Cn1c(=NC(=O)c2ccc3c(c2)OCCO3)sc2ccccc21	5%	5%	.	3%	-11%	-3%
CCOC(=O)c1c(C)[nH]c(C(=O)OCC(=O)NC(C)(C)C)c1C	5%	-15%	-10	-4%	18µM*	?
Cc1ccc(-n2ncc(C(=O)NC3CCN(Cc4ccccc4)CC3)c2C2CCN(C(=O)OC(C)(C)C)CC2)cc1C	4%	-80%	.	?	15µM*	21µM*
COc1ccc(-c2coc3c(C(=O)NCc4ccc(F)c(F)c4)cccc23)c(C)c1	.	-16%	?	-22%	15µM*	?
SMILES	TDP1 inh	HepG2 viability	IL-1B inflam inh	TGFb inhibitor	DT40 TDP1 no CPT	TDP1 cell CPT
Cc1ccc(C)c(S(=O)(=O)NCc2ccc(C(=O)N3CCC(Cc4ccccc4)CC3)cc2)c1	4%	-26%	-57*	?	?	?
CCN(CC)S(=O)(=O)c1ccc(O)c(C(=O)OCC(=O)N2c3ccccc3CC2C)c1 (stereo not drawn)	.	17%	-5	5%	-5%	-13%
CNc1oc(/C=C/c2cccc(OC)c2)nc1C#N	.	-15%	?	-9%	?	-24%
CCCCNS(=O)(=O)c1ccc2nc(SCC(=O)Nc3sccc3C#N)[nH]c2c1	6%	-32%	8	?	?	23µM*
CCOC(=O)C1=C(COC(=O)CCc2ccccc2)NC(=O)NC1C (stereo not drawn)	0%	-7%	6	-12%	18%	-21%
O=C(c1ccc(NS(=O)(=O)c2ccccc2)cc1)N1CCCC1	0%	1%	-7	-4%	-5%	-19%
CN(CC(=O)Nc1ccc(F)c(F)c1F)C(=O)C1(c2ccccc2)CC1	.	1%	18	5%	-13%	-10%
Cc1cc2c(cc1C)-n1nnnc1C(N1CCN(C(=O)OCc3ccccc3)CC1)C(=O)N2 (stereo not drawn)	.	.	-4	.	5.8µM*	6.5µM*
CC1CCN(c2ccc(N3C(=O)C4CCCCC4C3=O)cc2[N+](=O)[O-])CC1 (stereo not drawn)	1%	-4%	-3	1%	-24%	-6%
Cc1ccc(C(=O)Nc2cc3ccccc3oc2=O)cc1	5%	-3%	37	-1%	3.7µM*	2.1µM*
CCOc1ccc(/C=N/O)cc1	7%	3%	9	1%	1%	4%
COc1ccccc1NC(=S)NC1CCCCCCCCCCC1	7%	-37%	5	?	21µM*	10µM*
Cc1cccc(C)c1NC(=O)Cn1c(=O)n(CCC(=O)NCc2ccccc2Cl)c(=O)c2sccc21	6%	7%	.	3%	-4%	-1%
O=C(C[n+]1ccncc1)c1ccc2ccccc2c1	.	-3%	.	0%	?	-14%
CCOC(=O)C1CCCN(C(=O)c2ccc3c(c2)N(Cc2ccccc2)C(=O)c2ccccc2S3(=O)=O)C1 (stereo not drawn)	6%	-27%	.	.	?	?
COc1ccccc1N1C(=O)c2ccccc2NC1c1ccncc1 (stereo not drawn)	2%	3%	28	11%	2%	-9%
Cc1ccccc1C1N=C2Oc3ccccc3C=C2C(=O)N1 (stereo not drawn)	.	-28%	-5	10%	5.8µM*	6.5µM*
